Assay results: PubChem BioAssay AID1910 (Broad Institute, 2009)
The campaign covered roughly 300,000 compounds. About 950 (0.32%) were called active. The sample as a whole holds a higher share of actives than the screen did. Values without a mark were called inactive.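 Rule for the calls: active = mean activation of at least 10% of the iron chelator positive control signal, with at least half of replicates also reaching 10%; inconclusive = mean and replicate majority disagree about reaching 10%; inactive = mean and most replicates under 10%.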

Test: HIF pathway transcriptional activators, primary screen, cell-based, U2OS HRE-luciferase, luminescence (AID 1910)
Conditions: U2OS HRE-luciferase reporter, stronger effect = higher value, screened at 7.5 µM (by protocol), normalized: DMSO 0%, desferrioxamine 100%
In the case of `C=CCOc1ccc(/C=C/C(=O)OCC(=O)NC(C)c2ccc(F)cc2)cc1` (stereo unspecified), the activation is reported as -1.98%. Compound `COc1cc(N)c(Cl)cc1C(=O)OCC(=O)c1ccc2c(c1)NC(=O)CO2` has an activation of 0.0757%. For `COc1cccc(/C=N/NC(=O)c2[nH]nc3c2CCc2ccccc2-3)c1O`, the activation was 46.5% (active). Compound `O=C(CCCO)N/N=C/c1cc(Br)ccc1O` has an activation of -1.18%. `CC(NC(=O)c1ccccc1SCC(=O)N1CCCC1)c1ccccc1` (stereo unspecified) gave an activation of -0.504%. With `CC(=O)N1CCc2c(sc(NC(=O)CCS(=O)(=O)c3ccc(C)cc3)c2C(N)=O)C1` the activation was -0.0953%. For `C/C(=N\NC(=O)Cc1ccc(Cl)cc1)c1ccccn1`, the activation was 17.7% (active). Work on `NC(=O)c1ccsc1NC(=O)COC(=O)Cc1n[nH]c(=O)c2ccccc12` yielded an activation of 0.145%. `CC(C)COc1ccc(C(=O)OCC(=O)NCCC2=CCCCC2)cc1` gave an activation of 0.818%. Work on `O=C(COc1coc(CN2CCN(c3ccccc3)CC2)cc1=O)N1CCc2ccccc21` yielded an activation of 0.142%. `O=[N+]([O-])c1ccc(O)c(/C=N/Nc2ccccc2[N+](=O)[O-])c1` gave an activation of 1.42%. Work on `CN1CCN(c2ncc3c(n2)CC(c2ccccc2F)CC3=O)CC1` (stereo unspecified) yielded an activation of -0.449%. Work on `O=C(NCCCN1CCOCC1)c1cc(-c2cccc(O)c2)on1` yielded an activation of -0.131%. With `COc1ccc(S(=O)(=O)N2CCOC2CNC(=O)C(=O)NCc2ccncc2)cc1OC` (stereo unspecified) the activation was 0.131%. With `CCNS(=O)(=O)c1ccc(NC(=O)c2cncc(Br)c2)cc1` the activation was 94.2% (active). For `Cc1ccc2nc(SCC(=O)N3CCN(c4ccccc4)CC3)nc(=O)n2c1`, the activation was -0.536%. `Cc1c(C(=O)Nc2ccccn2)oc2ccc(Br)cc12` gave an activation of 2.61%. `COc1cccc(/C=N/Nc2cc(C)nc(-c3ccccc3O)n2)c1O` showed an activation of 0.0705%. Compound `CC1C(=O)N2CCCc3cc(S(=O)(=O)NCc4ccc(F)cc4)cc1c32` (stereo unspecified) has an activation of 2.62%. Compound `CCN(CC)c1ccc(/C=N/Nc2nc(C)cc(C)n2)c(O)c1` has an activation of 1.77%. In the case of `O=S(=O)(NCCCc1ccccc1)c1ccc(Br)cc1`, the activation is reported as -0.382%. For `CC(=O)NCCC(=O)Nc1cc(S(=O)(=O)N2CCOCC2)ccc1N1CCOCC1`, the activation was 158% (active). `O=C(CCNC(=O)c1ccc(Br)cc1)NCCCc1ccccc1` showed an activation of 0.558%. Work on `C=CCC1(C(=O)N(C)Cc2ccccc2)CCN(C(=O)OC(C)(C)C)CC1` yielded an activation of -0.424%. `COc1ccc(NC(=O)CCCC(=O)c2ccccc2)cc1` showed an activation of 0.37%. `CC(=O)c1nn(-c2ccc(C)cc2)cc1C(=O)c1cccc(Br)c1` showed an activation of -0.49%. Compound `CNC(=O)C(=O)N/N=C/c1ccccn1` has an activation of -0.138%. In the case of `COc1ccc(CCNC(=O)CSc2nc(-c3ccc(OC)c(OC)c3)ccc2C#N)cc1`, the activation is reported as 225% (active). `CCN(CC(=O)Nc1cc(Cl)ccc1C)C(=O)Cn1c(=O)cnc2ccccc21` gave an activation of -0.594%. In the case of `O=C(NC1CCCCC1)c1cc(C2CC2)on1`, the activation is reported as 1.35%. Compound `O=C(Cc1ccc(Br)cc1)NCCc1ccccc1` has an activation of 0.0277%. For `CCOC(=O)c1ccc(NC(=O)c2c(NCc3ccccc3)[nH]c(=O)[nH]c2=O)cc1`, the activation was 0.835%. Compound `O=C(CSc1nnc2c(n1)[nH]c1ccccc12)NC1CCCCC1` has an activation of 0.503%. For `Cc1cccc(C(=O)OC(C)CN2CCN(C)CC2)c1` (stereo unspecified), the activation was 3.11%. For `CC(OC(=O)CCCc1c[nH]c2ccccc12)C(=O)Nc1ccc(S(N)(=O)=O)cc1` (stereo unspecified), the activation was 0.134%. With `COc1ccc(-c2cc(C(F)(F)F)nc(SCC(=O)Nc3ccc4c(c3)OCO4)n2)cc1OC` the activation was -1.49%. For `O=C(N/N=C/c1ccccc1O)/C(=C/c1ccccc1)CCO`, the activation was 31.1% (active). `COc1cccc(-c2ccc(C#N)c(SCC(=O)NCCc3ccc(Cl)cc3)n2)c1` gave an activation of -0.149%. With `COc1ccc(N(CC(=O)Nc2cc(OC)ccc2OC)S(=O)(=O)c2c(C)noc2C)cc1` the activation was 10.1% (active). `CC(C)C(O)C1CCN(Cc2nc(Cc3ccccc3Cl)no2)CC1` (stereo unspecified) showed an activation of 0.0858%. Compound `O=C(c1ccc(F)cc1)N1CCC(C(=O)N2CCN(S(=O)(=O)c3ccccc3Br)CC2)CC1` has an activation of 1.51%. With `COc1ccccc1CCNS(=O)(=O)c1cc2c3c(c1)C(C)C(=O)N3CCC2` (stereo unspecified) the activation was 80.8% (active). `O=C(Nc1ccc(F)c([N+](=O)[O-])c1)C1CCCO1` (stereo unspecified) showed an activation of -0.403%. `COc1cc(NC(=O)C2CC(c3ccccc3O)=NO2)c(OC)cc1Cl` (stereo unspecified) showed an activation of -1.02%. `O=C(Nc1cccc(F)c1)c1coc(=O)c(Br)c1` gave an activation of 0.54%. `Cc1ccc2[nH]c3c(=O)n(CC(=O)NCCc4ccc(Cl)cc4)ncc3c2c1` showed an activation of 0.0828%. `CCOc1ccc(N(CC(=O)OC)S(=O)(=O)c2c(C)noc2C)cc1` showed an activation of -0.196%. In the case of `O=C1NC(c2ccccc2)Oc2ccccc21` (stereo unspecified), the activation is reported as -0.318%. For `Cc1cccc(C(=O)OC(C)C(=O)NC2CCCc3ccccc32)c1O` (stereo unspecified), the activation was -0.427%. Work on `CCOC(=O)C1CCN(C(=O)COC(=O)C2CCN(S(=O)(=O)c3ccc4c(c3)OCCO4)CC2)CC1` yielded an activation of 0.496%. `CS(=O)(=O)c1ccc(Cl)c(NC(=O)COC(=O)c2cccc(S(=O)(=O)N3CCCC3)c2)c1` gave an activation of 0.78%. Compound `CCOc1ccccc1NS(=O)(=O)c1cc2c3c(c1)C(C)C(=O)N3CCC2` (stereo unspecified) has an activation of -0.238%. Work on `CCN1CCN(C(=O)N(Cc2ccc(Cl)cc2)S(=O)(=O)c2ccc(C)cc2)CC1` yielded an activation of 1.75%. `COc1cc2c(cc1OC)/C(=C/C(=O)c1ccc(NC(C)=O)cc1)NCC2` showed an activation of -0.377%. `O=C(CNC(=O)C12CC3CC(CC(C3)C1)C2)OCC(=O)N1CCCCC1` gave an activation of -0.325%. Work on `COc1cc(OC)cc(C(=O)NNC(=O)CNC(=O)c2ccc(Br)o2)c1` yielded an activation of 0.191%. Work on `Fc1ccc(-c2ccc(NCCN3CCOCC3)nn2)cc1` yielded an activation of 3.51%. For `COc1ccc2c(c1)CCNC2Cc1ccc(OC)c(O)c1` (stereo unspecified), the activation was 0.872%. For `Cc1ccc(SCc2c(C(=O)N/N=C/C3CC=CCC3)nnn2-c2nonc2N)cc1` (stereo unspecified), the activation was 0.655%. With `CC1CC(C)CN(CCCNC(=O)Cn2ncc3c([nH]c4ccccc43)c2=O)C1` (stereo unspecified) the activation was -0.555%. In the case of `Nc1ccc(C(=O)Nc2ccccc2N)cc1`, the activation is reported as 23.2% (active). With `CC(=O)N1CCN(CCN=CC2=C(O)CC(C)(C)CC2=O)CC1` the activation was -0.482%. Compound `CCNC(=S)N1CCN(CCN=CC2=C(O)CC(C)(C)CC2=O)CC1` has an activation of -0.656%. Compound `COc1ccccc1-c1cc(C(=O)NCCCn2ccnc2)no1` has an activation of 0.0935%. With `O=C(NCCCN1CCOCC1)c1cc(-c2ccc(Cl)cc2)on1` the activation was -0.141%. `O=c1[nH]snc1-c1c(Cl)cccc1Cl` showed an activation of -0.133%. For `CS(=O)(=O)n1nc(-c2ccccc2)nc1NCc1ccco1`, the activation was 16.1% (active). `CN1CCCC(OC(=O)COc2ccc(Br)cc2)C1` (stereo unspecified) gave an activation of -0.189%. With `O=C1CCCN2N=C(SCC(=O)Nc3ccc(Br)cc3)SC2=N1` the activation was 20.5% (active). For `C/C(=N\NC(=O)Cc1ccccc1[N+](=O)[O-])c1cccnc1`, the activation was 0.0865%. With `Cc1ccc(SCC(=O)Nc2nncs2)cc1` the activation was -0.275%. Work on `Cc1cccc(N=C2SC(C)CN2C(=O)CN2C(=O)NC3(CCCC3)C2=O)c1` (stereo unspecified) yielded an activation of 0.348%. For `O=C(NCCCN1CCOCC1)c1cc(-c2ccccc2F)no1`, the activation was 10.1% (active). With `O=C(Nc1ncccc1O)c1ccc(C(=O)c2ccccc2)cc1` the activation was 14.2% (active). For `N[C@@H](Cc1ccccc1)C(=O)N1CCOCC1`, the activation was 1.05%. With `Cc1nc(-c2ccc(F)cc2)c(CC(=O)Nc2cc(S(=O)(=O)N3CCCCC3)ccc2C)s1` the activation was -0.206%. For `Oc1ccc(/C=N/Nc2nc(-c3ccccc3F)nc3ccccc23)c(O)c1`, the activation was 0.0261%. `NS(=O)(=O)c1cc(C(=O)OCC(=O)NNC(=O)c2ccccc2)ccc1Cl` showed an activation of 0.0895%. For `COc1ccc(Cl)cc1NC(=O)CN(C)C(=O)c1cc(-c2cccs2)nn1-c1ccccc1`, the activation was 1.06%. Compound `Cc1cc(Nc2ccc(Cl)cc2)nc(N2CCOCC2)n1` has an activation of 0.664%. `COC(=O)C1CCN(C(=O)NC2CC(=O)N(c3ccc4c(c3)OCCO4)C2)CC1` (stereo unspecified) gave an activation of 2.77%. With `COc1ccc(-n2c(C)csc2=S)cc1` the activation was 14.5% (active). With `Cc1ccc(Nc2c3c(nc4ccccc24)CCC3)cc1` the activation was 97.4% (active). In the case of `Nc1nonc1-n1nnc(C(=O)N/N=C/c2cc(Br)ccc2O)c1CSC1=NCCS1`, the activation is reported as 20.7% (active). For `Cn1cnc2c1c(=O)n(Cc1ccccc1C#N)c(=O)n2C`, the activation was -28%. In the case of `COc1cccc(N2CC(C(=O)NCc3n[nH]c(=O)c4ccccc34)CC2=O)c1` (stereo unspecified), the activation is reported as 3.45%. Work on `Cc1cccc(OCCC(=O)Nc2cc(S(=O)(=O)N3CCCCC3)ccc2N2CCOCC2)c1` yielded an activation of -0.617%. Compound `COc1ccc(NC(=O)CCC(=O)Nc2cc(OC)c(NC(=O)c3ccco3)cc2OC)c(OC)c1` has an activation of -0.226%. For `CN(C)CCNC(=O)c1[nH]nc2c1CCc1ccccc1-2`, the activation was 2.68%. For `COc1cc(CNC2CCCC2)c(Br)cc1OCc1ccccc1`, the activation was -0.706%. Work on `CCOc1ccc(N(CC(=O)NCc2ccc(OC)cc2)S(=O)(=O)c2c(C)noc2C)cc1` yielded an activation of 0.179%.
